Records with an inconclusive call do not appear. The source made the active and inactive calls. Unless noted, calls come from the whole dose curve; as a rule, active = well fitted curve in the direction sought with a large enough effect in the repeat runs; inconclusive = weak or mixed curves; inactive = no such curve, though single readings can be large; an effect the other way counts as inactive or inconclusive.
Key:
[1] = qHTS assay to identify small molecule agonists of the peroxisome proliferator-activated receptor delta (PPARd) signaling pathway - cell viability counter screen (AID 743211); note: % is set by controls: 0 for no effect and ±100 for the full control effect; nearly all actives have a fitted effect of over 55% in size
Method in brief: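 HEK293H PPARd-bla, 3000 cells/well; 5 h preincubation 37C/5% CO2; cpd in DMSO, 17 h 37C; B/G FRET substrate 2 h RT; CellTiter-Glo 30 min RT, luminescence.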

[2] = target: Peroxisome proliferator-activated receptor delta (Homo sapiens) (UniProt Q03181); assay: qHTS assay to identify small molecule agonists of the peroxisome proliferator-activated receptor delta (PPARd) signaling pathway (AID 743212; calls by dose curve; note: % is set by controls: 0 for no effect and ±100 for the full control effect)
Chain of Peroxisome proliferator-activated receptor delta (Homo sapiens) (Q03181 whole entry, looked up): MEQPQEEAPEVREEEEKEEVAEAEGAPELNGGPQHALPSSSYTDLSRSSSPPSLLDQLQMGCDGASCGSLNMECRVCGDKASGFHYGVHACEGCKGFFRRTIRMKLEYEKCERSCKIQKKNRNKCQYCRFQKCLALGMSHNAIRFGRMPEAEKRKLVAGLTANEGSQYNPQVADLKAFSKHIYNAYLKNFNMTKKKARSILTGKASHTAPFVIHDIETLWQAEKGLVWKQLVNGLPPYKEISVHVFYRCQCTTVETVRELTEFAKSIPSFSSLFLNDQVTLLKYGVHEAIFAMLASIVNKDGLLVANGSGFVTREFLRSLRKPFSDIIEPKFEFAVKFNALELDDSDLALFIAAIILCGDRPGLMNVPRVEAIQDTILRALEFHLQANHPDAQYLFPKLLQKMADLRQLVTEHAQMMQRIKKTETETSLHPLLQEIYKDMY
Method in brief: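 A PPARd-bla HEK293H line with beta-lactamase under an Upstream Activator Sequence is treated with compounds at 37 C. Substrate loading for 2 h at room temperature precedes the fluorescence measurement.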

[3] = qHTS assay to identify small molecule antagonists of the peroxisome proliferator-activated receptor delta (PPARd) signaling pathway - cell viability counter screen (AID 743213); note: % is set by controls: 0 for no effect and ±100 for the full control effect; nearly all actives have a fitted effect of over 50% in size
Method in brief: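 Cytotoxicity counter screen: CellTiter-Glo luminescence read 30 min after addition, in the same wells as the reporter assay. There, PPARd UAS-bla HEK293H cells (3000/well) were treated 17 h at 37 C with compound and 300 nM L165041.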

[4] = target: Peroxisome proliferator-activated receptor delta (Homo sapiens) (UniProt Q03181); assay: qHTS assay to identify small molecule antagonists of the peroxisome proliferator-activated receptor delta (PPARd) signaling pathway (AID 743215; active = well fitted inhibition curve with a large enough effect in the signal ratio in the repeat runs, not every such curve was filed as active; the % refers to the signal ratio;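 note: cells stimulated with agonist L165041 at 300 nM final during compound exposure; series mostly up to about 62 µM; % is set by controls: 0 for no effect and ±100 for the full control effect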)
Method in brief: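 Antagonist-mode beta-lactamase reporter screen: HEK293H cells with UAS-bla under PPARd control, stimulated by 300 nM L165041 (final) alongside test compound for 17 h at 37 C, then FRET fluorescence after 2 h substrate incubation.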

[5] = qHTS assay to identify small molecule agonists of the farnesoid-X-receptor (FXR) signaling pathway - cell viability counter screen (AID 743218); note: % is set by controls: 0 for no effect and ±100 for the full control effect; nearly all actives have a fitted effect of over 45% in size
Method in brief: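 In GeneBLAzer FXR-UAS-bla HEK 293T cells, compounds act for 16 h at 37 C. Cell viability is then scored in the reporter wells by CellTiter-Glo, 30 min at RT, luminescence.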

[6] = qHTS assay to identify small molecule antagonists of the farnesoid-X-receptor (FXR) signaling pathway - cell viability counter screen (AID 743221; active = well fitted cell-killing curve with a large enough effect in the repeat runs, not every such curve was filed as active; note: % is set by controls: 0 for no effect and ±100 for the full control effect; nearly all actives have a fitted effect of over 50% in size)
Method in brief: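 Luminescence from CellTiter-Glo measures cytotoxicity in GeneBLAzer FXR-UAS-bla HEK 293T cells. Cells were exposed to compounds with 50 uM chenodeoxycholic acid (final) for 16 h at 37 C, in wells also used for the reporter readout.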

[7] = target: Vitamin D3 receptor (Homo sapiens) (UniProt P11473); assay: qHTS assay to identify small molecule agonists of the vitamin D receptor (VDR) signaling pathway (AID 743222; calls by dose curve; note: % is set by controls: 0 for no effect and ±100 for the full control effect)
Chain of Vitamin D3 receptor (Homo sapiens) (P11473 whole entry, looked up): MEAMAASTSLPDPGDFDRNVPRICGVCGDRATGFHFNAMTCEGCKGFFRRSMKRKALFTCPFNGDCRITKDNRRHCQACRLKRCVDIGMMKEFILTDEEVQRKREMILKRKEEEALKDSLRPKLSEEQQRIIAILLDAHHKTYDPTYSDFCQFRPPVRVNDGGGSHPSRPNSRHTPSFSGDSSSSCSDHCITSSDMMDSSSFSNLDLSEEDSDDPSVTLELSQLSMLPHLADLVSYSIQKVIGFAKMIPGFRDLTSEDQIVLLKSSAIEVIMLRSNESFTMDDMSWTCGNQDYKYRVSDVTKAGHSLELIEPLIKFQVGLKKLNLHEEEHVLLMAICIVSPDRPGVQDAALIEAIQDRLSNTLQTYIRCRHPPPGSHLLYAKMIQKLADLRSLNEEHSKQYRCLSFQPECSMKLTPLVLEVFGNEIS
Method in brief: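 Agonist activity measured in VDR-bla reporter cells. Exposure 16 h, 37C, 5% CO2; detection by B/G FRET substrate, 2 h RT.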

[8] = target: Vitamin D3 receptor (Homo sapiens) (UniProt P11473); assay: qHTS assay to identify small molecule antagonists of the vitamin D receptor (VDR) signaling pathway (AID 743223; active = well fitted inhibition curve with a large enough effect in the signal ratio in the repeat runs, not every such curve was filed as active; the % refers to the signal ratio; note: % is set by controls: 0 for no effect and ±100 for the full control effect)
Method in brief: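 Antagonist mode uses 1alpha,25-dihydroxyvitamin D3 at 3 nM final as stimulus. VDR-bla cells receive compounds in DMSO, incubate 16 h at 37C, then a beta-lactamase FRET substrate for 2 h at room temperature before fluorescence measurement.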

[9] = qHTS assay to identify small molecule agonists of the vitamin D receptor (VDR) signaling pathway - cell viability counter screen (AID 743224); note: series mostly up to about 63 µM; % is set by controls: 0 for no effect and ±100 for the full control effect; nearly all actives have a fitted effect of over 50% in size
Method in brief: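 VDR-bla cell line, quantitative HTS format; 16 h compound incubation (37C, 5% CO2); ATP-based CellTiter-Glo luminescence measured in the reporter assay wells.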

[10] = qHTS assay to identify small molecule antagonists of the vitamin D receptor (VDR) signaling pathway - cell viability counter screen (AID 743225); note: % is set by controls: 0 for no effect and ±100 for the full control effect; nearly all actives have a fitted effect of over 50% in size
Method in brief: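 Read-out: CellTiter-Glo luminescence measured 30 min after reagent addition at room temperature. Cells were VDR-bla HEK 293T exposed 16 h at 37C, 5% CO2, to compound with 3 nM final calcitriol agonist.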

[11] = qHTS assay to identify small molecule agonists of the NFkB signaling pathway (AID 1159509; active = well fitted curve in the direction sought with a large enough effect in the signal ratio in the repeat runs, not every such curve was filed as active; the % refers to the signal ratio)
Method in brief: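 ME-180 NFkB-bla, 2,000 cells/well, overnight plating; cpd pinned in DMSO, 5 h 37 C; B/G FRET substrate 1.5 h RT; ex 405, em 460/530 nm.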

[12] = qHTS assay to identify small molecule agonists of the NFkB signaling pathway - cell viability counter screen (AID 1159515; calls by dose curve; note: series mostly up to about 61 µM; % is set by controls: 0 for no effect and ±100 for the full control effect; nearly all actives have a fitted effect of over 55% in size)
Method in brief: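 Viability in NFkB-bla ME-180 cells was measured by CellTiter-Glo luminescence, 30 min room temperature, in wells already treated 5 hr with compounds and read for reporter FRET.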

[13] = qHTS assay to identify small molecule agonists of the endoplasmic reticulum stress response signaling pathway (AID 1159516; active = well fitted activation curve with a large enough effect in the signal ratio in the repeat runs, not every such curve was filed as active; the % refers to the signal ratio; note: % is set by controls: 0 for no effect and ±100 for the full control effect)
Method in brief: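 ER stress element reporter (bla) in HeLa. 1,500 cells/well, overnight attachment; 5 hr compound; 2 hr RT substrate; dual-emission fluorescence.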

[14] = qHTS assay to identify small molecule agonists of the endoplasmic reticulum stress response signaling pathway - cell viability counter screen (AID 1159517; calls by dose curve)
Method in brief: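 CellTiter-Glo was added to wells already read for beta-lactamase FRET, and luminescence was recorded 30 min later. Cells: ESRE-bla HeLa, 1,500 per well, compound exposure 5 hr at 37 C.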

[15] = qHTS assay to identify small molecule antagonists of the retinoid-related orphan receptor gamma (ROR-gamma) signaling pathway - cell viability counter screen (AID 1159520)
Method in brief: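 Tet-on ROR gamma CHO cells (1,000/well) were plated 4 hr, given compounds in DMSO for 2 hr at 37 C, then induced with 1 uM final doxycycline for 16 hr. Viability was read as ATP by CellTiter-Glo luminescence after 30 min.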

[16] = target: Nuclear receptor ROR-gamma (Homo sapiens) (UniProt P51449); assay: qHTS assay to identify small molecule antagonists of the retinoid-related orphan receptor gamma (ROR-gamma) signaling pathway (AID 1159521)
Method in brief: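 CHO Tet-on RORγ, RORE-luc reporter. Cpd 2 h pre-incubation, then dox hyclate 1 uM final, 16 h, 37 C/5% CO2. ONE-Glo luminescence; decrease = antagonist.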

[17] = qHTS assay to identify small molecule agonists of the AP-1 signaling pathway - cell viability counter screen (AID 1159525; calls by dose curve; note: nearly all actives have a fitted effect of over 55% in size)
Method in brief: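 ME-180 AP-1-bla, 2500 cells/well, Opti-MEM + 0.5% dialyzed FBS; overnight 37 °C; cpd 15-pt titration, 5 h 37 °C; CellTiter-Glo 30 min RT; luminescence read; normalised to TOAB and DMSO controls.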

[18] = qHTS assay to identify small molecule agonists of the AP-1 signaling pathway (AID 1159526; calls by dose curve; note: % is set by controls: 0 for no effect and ±100 for the full control effect)
[19] = target: Bile acid receptor (Homo sapiens) (UniProt Q96RI1); assay: qHTS assay to identify small molecule antagonists of the farnesoid-X-receptor (FXR) signaling pathway (AID 743217; active = well fitted inhibition curve with a large enough effect in the signal ratio in the repeat runs, not every such curve was filed as active; the % refers to the signal ratio; note: % is set by controls: 0 for no effect and ±100 for the full control effect)
Chain of Bile acid receptor (Homo sapiens) (Q96RI1 whole entry, looked up): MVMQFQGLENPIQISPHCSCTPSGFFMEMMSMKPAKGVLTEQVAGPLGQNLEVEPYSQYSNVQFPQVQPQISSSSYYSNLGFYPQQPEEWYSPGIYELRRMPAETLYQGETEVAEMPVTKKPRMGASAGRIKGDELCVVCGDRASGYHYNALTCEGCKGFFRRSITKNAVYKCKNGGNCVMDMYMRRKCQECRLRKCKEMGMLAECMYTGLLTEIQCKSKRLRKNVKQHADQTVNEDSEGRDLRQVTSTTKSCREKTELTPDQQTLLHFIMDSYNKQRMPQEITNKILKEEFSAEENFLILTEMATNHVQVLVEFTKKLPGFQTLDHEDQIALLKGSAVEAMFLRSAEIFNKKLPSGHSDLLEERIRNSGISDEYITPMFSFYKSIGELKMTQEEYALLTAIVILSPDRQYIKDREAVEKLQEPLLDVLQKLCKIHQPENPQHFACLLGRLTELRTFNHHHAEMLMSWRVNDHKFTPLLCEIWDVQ
Method in brief: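 Beta-lactamase reporter under UAS control in HEK 293T cells; compound exposure 16 h at 37 °C in the presence of chenodeoxycholic acid (50 uM final); signal from B/G FRET substrate after 2 h at room temperature.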

[20] = target: Bile acid receptor (Homo sapiens) (UniProt Q96RI1); assay: qHTS assay to identify small molecule agonists of the farnesoid-X-receptor (FXR) signaling pathway (AID 743220; active = well fitted activation curve with a large enough effect in the signal ratio in the repeat runs, not every such curve was filed as active; the % refers to the signal ratio; note: % is set by controls: 0 for no effect and ±100 for the full control effect)
Method in brief: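 Beta-lactamase reporter under UAS control in GeneBLAzer FXR HEK 293T cells (5000/well) measured with LiveBLAzer FRET substrate after 2 h at room temperature. Compound exposure lasted 16 h at 37C.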

O=C1CCCCCCCCCCCN1
inactive: Potency [1] | outcome [2] | Potency [3] | Potency [4] | Potency [5] | Potency [6] | outcome [7] | outcome [8] | Potency [9] | Potency [10] | outcome [11] | outcome [12] | outcome [13] | outcome [14] | outcome [15] | Potency [16] | Potency [17] | outcome [18]

NC(=O)c1cn(Cc2c(F)cccc2F)nn1
inactive: Potency [1] | outcome [2] | Potency [3] | Potency [4] | outcome [19] | Potency [5] | outcome [20] | outcome [7] | outcome [8] | Potency [9] | Potency [10] | outcome [11] | outcome [12] | outcome [13] | outcome [14] | outcome [15] | Potency [16] | Potency [17] | outcome [18]

CC(=O)N(CC(O)CO)c1c(I)c(C(=O)NCCO)c(I)c(C(=O)NCC(O)CO)c1I (stereo not drawn)
inactive: Potency [1] | outcome [2] | Potency [3] | Potency [4] | outcome [19] | Potency [5] | outcome [20] | outcome [7] | outcome [8] | Potency [10] | outcome [11] | outcome [12] | outcome [13] | outcome [14] | outcome [15] | Potency [16] | Potency [17] | outcome [18]

CCOC(C)(C)C
inactive: Potency [1] | outcome [2] | Potency [3] | Potency [4] | outcome [19] | Potency [5] | outcome [20] | Potency [6] | outcome [7] | outcome [8] | Potency [9] | Potency [10] | outcome [11] | outcome [12] | outcome [13] | outcome [14] | outcome [15] | Potency [16] | Potency [17] | outcome [18]

N[C@@H](C(=O)N[C@@H]1C(=O)N2C(C(=O)O)=C(Cl)CS[C@H]12)c1ccccc1
inactive: activity change, negative = cytotoxicity [1] 12.6% [at 13.2 µM] | activation [2] 0.732% [at 13.2 µM] | viability change, negative = cytotoxic [3] 10.2% [at 13.7 µM] | ratio activity, negative = inhibition [4] 0.0649% [at 13.7 µM] | activity change, negative = inhibition [19] -0.0054% [at 13.2 µM] | viability change, negative = cytotoxic [5] 3.28% [at 13.2 µM] | activation [20] 0.369% [at 13.2 µM] | activity change, negative = cytotoxicity [6] 6.46% [at 13.2 µM] | activation [7] 4.64% [at 13.4 µM] | activity change, negative = inhibition [8] 2.28% [at 6.95 µM] | activity change, negative = cytotoxicity [9] 12.3% [at 13.2 µM] | viability change, negative = cytotoxic [10] -2.62% [at 6.95 µM] | activation [11] -0.195% [at 6.95 µM] | activity, negative = cytotoxic [12] 6.68% [at 6.95 µM] | activation [13] 4.99% [at 6.95 µM] | activity change, negative = cytotoxicity [14] 11.8% [at 6.95 µM] | activity, negative = cytotoxicity [15] 0.217% [at 8.39 µM] | activity change, negative = inhibition [16] 46.6% [at 8.39 µM] | viability change, negative = cytotoxic [17] 3.61% [at 6.97 µM] | activation [18] 0.719% [at 6.97 µM]

N=C(N)c1ccc2cc(OC(=O)c3ccc(N=C(N)N)cc3)ccc2c1
inactive: Potency [1] | outcome [2] | Potency [3] | Potency [4] | outcome [19] | Potency [5] | outcome [20] | Potency [6] | outcome [7] | outcome [8] | Potency [9] | Potency [10] | outcome [11] | outcome [12] | outcome [13] | outcome [14] | outcome [15] | Potency [16] | Potency [17] | outcome [18]

CCO/C([O-])=N/c1c[n+](N2CCOCC2)no1
inactive: Potency [1] | outcome [2] | Potency [3] | Potency [4] | outcome [19] | Potency [5] | outcome [20] | Potency [6] | outcome [7] | outcome [8] | Potency [9] | Potency [10] | outcome [11] | outcome [12] | outcome [13] | outcome [14] | outcome [15] | Potency [16] | Potency [17] | outcome [18]

Nc1ccccc1S(=O)(=O)O
inactive: Potency [1] | outcome [2] | Potency [3] | Potency [4] | Potency [5] | Potency [6] | outcome [7] | outcome [8] | outcome [11] | outcome [12] | outcome [13] | outcome [14] | outcome [15] | Potency [16] | Potency [17] | outcome [18]

COC(=O)c1cc(C(=O)OC)cc(S(=O)(=O)O)c1
inactive: Potency [1] | outcome [2] | Potency [3] | Potency [4] | outcome [19] | Potency [5] | outcome [20] | outcome [7] | outcome [8] | Potency [10] | outcome [11] | outcome [12] | outcome [13] | outcome [14] | outcome [15] | Potency [16] | Potency [17] | outcome [18]

COCCCOCCCOC
inactive: Potency [1] | outcome [2] | Potency [3] | Potency [4] | outcome [19] | Potency [5] | outcome [20] | outcome [7] | outcome [8] | Potency [10] | outcome [11] | outcome [12] | outcome [13] | outcome [14] | outcome [15] | Potency [16] | Potency [17] | outcome [18]

NS(=O)(=O)c1ccc(C(=O)O)cc1
inactive: Potency [1] | outcome [2] | Potency [3] | Potency [4] | outcome [19] | Potency [5] | outcome [20] | Potency [6] | Potency [9] | Potency [10] | outcome [11] | outcome [12] | outcome [13] | outcome [14] | outcome [15] | Potency [16] | Potency [17] | outcome [18]

CCCCCCOC(=O)CCCCC(=O)OCCCCCC
inactive: Potency [1] | outcome [2] | Potency [3] | Potency [4] | outcome [19] | outcome [20] | Potency [6] | outcome [7] | Potency [9] | Potency [10] | outcome [11] | outcome [12] | outcome [13] | outcome [14] | outcome [15] | Potency [16] | Potency [17] | outcome [18]

COC(C)(C)CCCC(C)CC=O (stereo not drawn)
inactive: Potency [1] | outcome [2] | Potency [3] | Potency [4] | outcome [19] | Potency [5] | outcome [20] | Potency [6] | outcome [7] | outcome [8] | Potency [9] | Potency [10] | outcome [11] | outcome [12] | outcome [13] | outcome [14] | outcome [15] | Potency [16] | Potency [17] | outcome [18]
